The values below come from PubChem BioAssay (EPA / NIEHS).

As usually defined, the AC50 is the midpoint of the concentration-response curve, whichever way the signal moves.

A short description of test [1]: ATG_CRE_CIS: Attagene CIS-FACTORIAL HepG2 Assay for human cAMP Responsive Element (CRE) binding protein 3 (AID 2282926). To be noted: HepG2 CRE cis-reporter, Attagene multiplexed mRNA; actives raise or lower the signal. An outline of the steps:
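Human liver HepG2, transient MRTU transfection, 24 h compound exposure. Total RNA → oligo(dT) RT → PCR → 6-FAM primer extension → HpaI cut → CE. Activity called both directions vs DMSO.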

The target of test [2] is CCAAT/enhancer-binding protein beta (Homo sapiens) (UniProt P17676). Nature of the test: ATG_C_EBP_CIS: Attagene CIS-FACTORIAL HepG2 Assay for human CCAAT/Enhancer Binding Protein (C/EBP) beta (AID 2282927). To be noted: HepG2 Attagene cis-factorial transcription factor reporter; actives raise or lower the signal. In a few lines:
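HepG2, transient MRTU transfection, 24 h treatment. RT-PCR plus CE fluorescence; DMSO negative control, bidirectional fit.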

The nature of test [3]: ATG_CMV_CIS: Attagene CIS-FACTORIAL HepG2 Assay for human CMV (Internal Marker) (AID 2282928).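 Note: endpoint acts as a background internal control marker rather than a target.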 The conditions noted are these: HepG2 CMV promoter reporter, transcription factor profiling; actives raise or lower the signal. An outline of the steps: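 CMV internal-marker background readout in transiently transfected HepG2 cells bearing cis-regulated reporter units. Reporter mRNA is measured 24 h after dosing by RT-PCR and capillary electrophoresis, with bidirectional fitting against DMSO.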

The nature of test [4]: ATG_AP_1_CIS: Attagene CIS-FACTORIAL HepG2 Assay for human Activator Protein 1 (AP-1) (AID 2282931). The conditions noted are these: HepG2 Attagene cis-factorial AP-1 reporter mRNA; actives raise or lower the signal. An outline of the steps: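 Endogenous transcription-factor activity in human HepG2 liver cells is read through a cis-promoter reporter transcript, sampled 24 h after dosing. Detection uses RT-PCR with capillary electrophoresis; values come from bidirectional fitting relative to DMSO.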

The nature of test [5]: ATG_AP_2_CIS: Attagene CIS-FACTORIAL HepG2 Assay for human Activator Protein 2 (AP-2) (AID 2282932). The conditions noted are these: HepG2 AP-2 cis-reporter, Attagene transcription factor profiling; actives raise or lower the signal. In a few lines:
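Multiplexed mRNA reporter assay in HepG2: cis-regulated units report endogenous factor activity after 24 h treatment. Fluorescence from capillary electrophoresis of RT-PCR products gives the signal, with DMSO as baseline.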

Test [6] in a line: ATG_BRE_CIS: Attagene CIS-FACTORIAL HepG2 Assay for human Bone Morphogenetic Protein (BMP) Response Element (BRE) (AID 2282933). To be noted: HepG2 BMP response element reporter, Attagene transcription factor profiling; actives raise or lower the signal. An outline of the steps: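 Multiplexed cis-reporter assay, HepG2, 24 h exposure. mRNA from reporter units quantified via RT-PCR/CE; DMSO baseline; bidirectional curve fit.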

Test [7] deals with Retinoic acid receptor alpha (Homo sapiens) (UniProt P10276). Description: ATG_DR5_RAR_CIS: Attagene CIS-FACTORIAL HepG2 Assay for human Retinoic Acid Receptor Alpha (RARE), DR5 submotif (AID 2282934).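 For AC50: reporter responds to endogenous RAR alpha beta and gamma in HepG2 not RARA alone.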 The conditions noted are these: HepG2 Attagene cis-factorial RARE DR5 reporter, mRNA; actives raise or lower the signal. An outline of the steps: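 After 24 h of chemical exposure, transiently transfected HepG2 cells were lysed for total RNA; the DR5-regulated reporter transcript was quantified via RT-PCR and capillary electrophoresis, with activity fitted bidirectionally against DMSO.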
Chain of Retinoic acid receptor alpha (Homo sapiens) (P10276 whole entry, looked up): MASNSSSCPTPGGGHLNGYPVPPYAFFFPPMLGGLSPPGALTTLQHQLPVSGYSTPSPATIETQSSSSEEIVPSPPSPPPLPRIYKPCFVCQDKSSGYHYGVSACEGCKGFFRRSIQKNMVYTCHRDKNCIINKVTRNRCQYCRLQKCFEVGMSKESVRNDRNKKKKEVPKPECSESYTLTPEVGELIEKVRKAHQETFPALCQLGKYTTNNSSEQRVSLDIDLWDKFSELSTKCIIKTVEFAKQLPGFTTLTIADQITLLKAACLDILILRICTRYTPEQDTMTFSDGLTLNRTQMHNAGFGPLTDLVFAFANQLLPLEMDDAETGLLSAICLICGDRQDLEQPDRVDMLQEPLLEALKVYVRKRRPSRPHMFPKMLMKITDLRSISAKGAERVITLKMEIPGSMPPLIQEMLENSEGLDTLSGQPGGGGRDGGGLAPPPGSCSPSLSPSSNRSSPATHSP

Test [8] addresses Transcription factor E2F1 (Homo sapiens) (UniProt Q01094). Nature of the test: ATG_E2F_CIS: Attagene CIS-FACTORIAL HepG2 Assay for human E2F Transcription Factor 1 (AID 2282935). To be noted: HepG2 Attagene cis-reporter, E2F reporter RNA transcripts; actives raise or lower the signal. An outline of the steps:
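Measures reporter transcript levels via RT-PCR with capillary electrophoresis detection in HepG2 cells harboring cis-regulated reporter units; 24 h post-dose; bidirectional curve fitting with DMSO as baseline.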

Test [9] has as its target Aryl hydrocarbon receptor (Homo sapiens) (UniProt P35869). Description: ATG_Ahr_CIS: Attagene CIS-FACTORIAL HepG2 Assay for human Aryl Hydrocarbon Receptor (Ahr) (AID 2282930). The conditions noted are these: HepG2 AhR cis-factorial reporter transcription; actives raise or lower the signal. In a few lines:
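Endogenous factor activity is tracked through cis-promoter reporter units transfected into HepG2 cells. Transcript levels at 24 h are read by fluorescent RT-PCR and capillary electrophoresis, with activity in either direction scored relative to DMSO.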

Active and inactive are the calls of the source. Rule for the calls: active = hit-call score of the fitted dose curve at least 0.9, where 1 is the maximum; inactive = score below 0.9.

Chain of Aryl hydrocarbon receptor (Homo sapiens) (P35869 whole entry, looked up): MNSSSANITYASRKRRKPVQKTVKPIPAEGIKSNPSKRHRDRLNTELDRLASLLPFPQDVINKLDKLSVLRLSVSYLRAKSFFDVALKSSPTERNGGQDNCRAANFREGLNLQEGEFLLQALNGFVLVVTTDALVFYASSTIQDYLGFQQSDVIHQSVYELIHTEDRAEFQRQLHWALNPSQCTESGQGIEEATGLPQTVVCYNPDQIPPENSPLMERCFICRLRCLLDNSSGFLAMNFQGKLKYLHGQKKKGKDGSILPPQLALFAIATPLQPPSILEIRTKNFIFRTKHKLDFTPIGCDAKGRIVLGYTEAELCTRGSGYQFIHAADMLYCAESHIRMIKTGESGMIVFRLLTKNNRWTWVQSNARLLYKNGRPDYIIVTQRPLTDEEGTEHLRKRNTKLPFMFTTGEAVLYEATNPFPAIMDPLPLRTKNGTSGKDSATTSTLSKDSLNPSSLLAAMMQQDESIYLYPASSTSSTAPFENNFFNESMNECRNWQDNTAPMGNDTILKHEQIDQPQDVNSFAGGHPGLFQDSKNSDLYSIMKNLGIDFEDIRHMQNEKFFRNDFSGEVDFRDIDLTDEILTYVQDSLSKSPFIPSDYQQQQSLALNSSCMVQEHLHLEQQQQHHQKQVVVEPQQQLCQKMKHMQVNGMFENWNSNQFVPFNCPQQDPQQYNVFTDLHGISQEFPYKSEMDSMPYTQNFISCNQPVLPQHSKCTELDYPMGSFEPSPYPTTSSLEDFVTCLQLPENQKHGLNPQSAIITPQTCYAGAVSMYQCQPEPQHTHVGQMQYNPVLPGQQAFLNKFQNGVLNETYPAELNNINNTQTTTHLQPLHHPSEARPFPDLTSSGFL
Chain of CCAAT/enhancer-binding protein beta (Homo sapiens) (P17676 whole entry, looked up): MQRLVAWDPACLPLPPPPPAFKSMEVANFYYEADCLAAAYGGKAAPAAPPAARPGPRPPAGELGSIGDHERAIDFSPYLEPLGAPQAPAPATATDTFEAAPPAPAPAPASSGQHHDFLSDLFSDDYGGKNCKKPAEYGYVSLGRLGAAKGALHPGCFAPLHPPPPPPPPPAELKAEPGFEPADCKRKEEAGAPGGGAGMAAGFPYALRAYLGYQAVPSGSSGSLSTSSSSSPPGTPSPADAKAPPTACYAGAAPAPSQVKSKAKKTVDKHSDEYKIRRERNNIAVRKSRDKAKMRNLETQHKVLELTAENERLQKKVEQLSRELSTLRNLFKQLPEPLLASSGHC
Chain of Transcription factor E2F1 (Homo sapiens) (Q01094 whole entry, looked up): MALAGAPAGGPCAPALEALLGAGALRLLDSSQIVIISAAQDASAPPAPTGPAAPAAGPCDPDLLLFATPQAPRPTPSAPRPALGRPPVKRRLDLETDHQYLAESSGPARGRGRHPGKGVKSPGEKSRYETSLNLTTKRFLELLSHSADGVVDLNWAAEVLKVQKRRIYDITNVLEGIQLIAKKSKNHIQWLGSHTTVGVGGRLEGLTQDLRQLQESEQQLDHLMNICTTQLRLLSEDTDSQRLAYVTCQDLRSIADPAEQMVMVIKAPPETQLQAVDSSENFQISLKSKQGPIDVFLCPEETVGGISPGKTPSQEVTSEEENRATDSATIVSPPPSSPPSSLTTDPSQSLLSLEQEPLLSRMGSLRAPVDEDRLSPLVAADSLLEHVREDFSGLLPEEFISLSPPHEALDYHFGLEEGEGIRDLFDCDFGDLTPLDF

As for `O=C(O)C1(C(=O)Nc2ccc(Cl)cc2Cl)CC1`, the outcome in test [1], in test [2], in [3], in test [4], in test [5] and in test [6] was inactive. Besides, the molecule was classed as inactive in test [7] and in test [8].

Turning to `CCCCC(CC)CN1C(=O)C2C3C=CC(C3)C2C1=O` (configuration not stated), the molecule was called inactive in test [1], in test [2], in test [3], in test [5] and in [8]. For the same molecule, the AC50 in test [4] was 69.6 µM (active); in [6], 45.3 µM (active).

With `CCC(C)OC(=O)N1CCCCC1CCO` (configuration not stated), the molecule was classed as inactive in test [1], in test [2], in [3], in [4], in test [5] and in [6]. The molecule was called inactive in [7] and in [8].

Turning to `CCCCOCCOCCOCc1cc2c(cc1CCC)OCO2`, the molecule was called inactive in [1], in test [2], in [9], in test [5], in test [6] and in [7]. Moreover, the results for the AC50 in test [3], in [4] and in test [8] were 24.3 µM (active), 50 µM (active) and 58.4 µM (active), respectively.

Take `O=C(c1ccc(O)cc1O)c1ccc(O)cc1O`: the molecule was called inactive in test [1], in test [2], in test [4], in test [5], in test [6] and in test [7]. Further, the call in test [8] was inactive. Further, the concentration at half-maximal activity (AC50) in test [3] is 80.5 µM (active) [middle of 4 runs].

In the case of `CCCCCCC(C)OC(=O)COc1nc(F)c(Cl)c(N)c1Cl` (configuration not stated), the outcome in test [1], in test [2], in test [3], in [4], in [5] and in test [6] was inactive. The result in test [8] was inactive.

In the case of `S=C([S-])NCCNC(=S)[S-].[Mn+2]`, the result in [1], in test [2], in test [3], in test [4], in test [5] and in [6] was inactive. The call in [8] was inactive.

For `Oc1ccc(C(c2ccc(O)cc2)C(Cl)(Cl)Cl)cc1`, the molecule was classed as inactive in [1], in test [2], in test [3], in [9], in test [4] and in test [5]. For the same molecule, the outcome in test [6] and in test [8] was inactive.

As for `COC(=O)CSc1cc(N=c2sc(=O)n3n2CCCC3)c(F)cc1Cl`, the outcome in [1], in [2], in [3], in test [4], in [5] and in [6] was inactive. Further, the result in test [8] was inactive.

On to `COCCO`, for which the molecule was classed as inactive in [1], in test [2], in test [3], in [4], in test [5] and in test [6]. Also, the call in [7] and in test [8] was inactive.

In the case of `COc1c(Cl)ccc(Cl)c1C(=O)O`, the outcome in test [1], in test [2], in [3], in test [9], in test [4] and in test [5] was inactive. In addition, the result in test [6], in [7] and in test [8] was inactive.

As to `CCCCCOC(=O)COc1cc(N2C(=O)C3=C(CCCC3)C2=O)c(F)cc1Cl`, the molecule was called inactive in test [1], in test [2], in test [3], in [9], in test [4] and in test [5]. Besides, the result in test [6], in test [7] and in [8] was inactive.

For the molecule `C[C@]12CC[C@@H]3c4ccc(O)cc4C[C@@H](CCCCCCCCCS(=O)CCCC(F)(F)C(F)(F)F)[C@H]3[C@@H]1CC[C@@H]2O` (some centres not stated), the result in test [1], in test [2], in test [3], in test [4], in test [5] and in test [6] was inactive. The result in test [7] and in [8] was inactive.

Take `CCNc1nc(N)nc(Cl)n1`: the call in test [1], in [2], in [3], in test [4], in test [5] and in test [6] was inactive. For the same molecule, the outcome in test [7] and in test [8] was inactive.

`CCN(Cc1c(F)cccc1Cl)c1c([N+](=O)[O-])cc(C(F)(F)F)cc1[N+](=O)[O-]`: the outcome in test [1], in [2], in test [9], in test [5] and in [8] was inactive. In addition, the half-maximal activity concentration (AC50) in [3] is 10.6 µM (active); in [4] it was 28.9 µM (active); in test [6] it was 1.4 µM (active); in test [7], 1.8 µM (active).

As for `COC(=O)c1ccccc1C(=O)O`, the molecule was called inactive in [1], in [2], in [3], in [9], in [4] and in [5]. Also, the result in test [6], in test [7] and in test [8] was inactive.

For the molecule `c1ccc2[nH]c(-c3cscn3)nc2c1`, the molecule was classed as inactive in [1], in test [2], in test [3], in [4], in [5] and in test [6]. Moreover, the molecule was classed as inactive in [7] and in [8].
